Reference: PubChem BioAssay (NCI)
About 79,000 compounds went through this panel and 15% of them were active in at least one assay; those are over-represented in the sample as a whole. A number with no mark means an inactive call. Active and inactive are the calls of the source. No stated cut-off is given here; in the data, active means growth inhibition above about 70%; inactive means the rest.

What was measured:
[1] = NCI Yeast Anticancer Drug Screen. Data for the rad52 strain (AID 147);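 further: 0% = growth of vehicle-treated control cultures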; conditions: S. cerevisiae rad52 mutant growth inhibition, stronger effect = higher value
Outline: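 Read-out: growth inhibition versus vehicle-treated controls. Cells were a DNA repair-deficient yeast strain treated with compounds.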

[2] = NCI Yeast Anticancer Drug Screen. Data for the wt1 strain (AID 149);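 further: 0% = growth of vehicle-treated wt1 cultures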; conditions: S. cerevisiae wt1 strain (SPY 50644) growth inhibition, stronger effect = higher value
Outline: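 Readout: yeast growth inhibition, normalised to vehicle controls, in the wt1 strain exposed to test compounds.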

[3] = NCI Yeast Anticancer Drug Screen. Data for the rad50EPP+ strain (AID 151);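 further: 0% = growth of vehicle-treated control cultures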; conditions: S. cerevisiae rad50 mutant strain, stronger effect = higher value
Outline: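 Growth inhibition read against vehicle controls in rad50EPP+ yeast, a strain altered in DNA damage repair, after compound exposure.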

[4] = NCI Yeast Anticancer Drug Screen. Data for the mgt1 strain (AID 153); conditions: S. cerevisiae mgt1 mutant growth inhibition, stronger effect = higher value
Outline: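 mgt1 yeast grown with test compound; read-out is growth inhibition versus vehicle-treated cultures.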

[5] = NCI Yeast Anticancer Drug Screen. Data for the rad50 strain (AID 155);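 further: 0% = growth of vehicle-only cultures of the same strain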; conditions: S. cerevisiae rad50 strain growth inhibition, stronger effect = higher value
Outline: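 Compounds were tested on a yeast strain with an engineered DNA damage repair alteration; the reported value is growth inhibition normalised to vehicle treatment.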

[6] = NCI Yeast Anticancer Drug Screen. Data for the mec2-1 strain (AID 157); conditions: S. cerevisiae mec2-1 strain, stronger effect = higher value
Outline: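 Yeast mec2-1 mutant treated with compound. Readout: growth inhibition vs vehicle controls.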

[7] = NCI Yeast Anticancer Drug Screen. Data for the rad14 strain (AID 159);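 further: 0% = growth of vehicle-treated control cultures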; conditions: S. cerevisiae rad14 strain growth inhibition, stronger effect = higher value
Outline: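 Compound-treated yeast with a defined DNA-repair lesion; growth inhibition normalised to vehicle-treated cultures.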

[8] = NCI Yeast Anticancer Drug Screen. Data for the sgs1 mgt1 strain (AID 161);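 further: 0% = growth of cultures given vehicle only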; conditions: S. cerevisiae sgs1 mgt1 strain, stronger effect = higher value
Outline: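 Read-out: growth inhibition vs vehicle controls. Cells: mutant yeast strain deficient in DNA damage repair.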

[9] = NCI Yeast Anticancer Drug Screen. Data for the CLN2oe strain (AID 163);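 further: 0% = growth of vehicle-only control cultures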; conditions: S. cerevisiae CLN2oe strain, stronger effect = higher value
Outline: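 Read-out: yeast growth inhibition, expressed relative to vehicle-only controls. The strain bears an engineered cell-cycle alteration.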

[10] = NCI Yeast Anticancer Drug Screen. Data for the cln2 rad14 strain (AID 165);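 further: 0% = growth equal to vehicle treated cultures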; conditions: S. cerevisiae cln2 rad14 strain, stronger effect = higher value
Outline: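 cln2 rad14 yeast strain; compound exposure; growth inhibition read vs vehicle controls.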

[11] = NCI Yeast Anticancer Drug Screen. Data for the bub3 strain (AID 167); conditions: S. cerevisiae bub3 mutant strain, stronger effect = higher value
Outline: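 Growth of a checkpoint-deficient yeast mutant is measured after compound exposure. Values represent inhibition relative to vehicle.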

[12] = NCI Yeast Anticancer Drug Screen. Data for the wt2 strain (AID 169);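 further: 0% = growth of vehicle-treated yeast cultures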; conditions: S. cerevisiae wt2 strain growth inhibition, stronger effect = higher value
Outline: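 Read-out: growth inhibition versus vehicle-treated control cultures after compound exposure of the yeast strain.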

[13] = NCI Yeast Anticancer Drug Screen. Data for the mlh1 strain (AID 171);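 further: 0% = growth of vehicle-treated control cultures of the same strain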; conditions: S. cerevisiae mlh1 strain growth inhibition, stronger effect = higher value
Outline: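 Read-out: growth inhibition versus vehicle controls. Strain: engineered yeast with a defined DNA repair or cell cycle defect, compound-treated.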

[14] = NCI Yeast Anticancer Drug Screen. Data for the sgs1 strain (AID 173);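 further: 0% = growth of vehicle-only control cultures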; conditions: S. cerevisiae sgs1 mutant, stronger effect = higher value
Outline: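 Read-out: yeast growth inhibition relative to vehicle controls, following compound exposure of a strain with a defined DNA repair/cell cycle alteration.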

[15] = NCI Yeast Anticancer Drug Screen. Data for the mlh1 rad18 strain (AID 175); conditions: S. cerevisiae mlh1 rad18 strain growth inhibition, stronger effect = higher value
Outline: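 Yeast w/ defined DNA-repair lesions; compound exposure; growth vs vehicle controls → % inhibition.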

[16] = NCI Yeast Anticancer Drug Screen. Data for the rad18 strain (AID 177); conditions: S. cerevisiae rad18 mutant growth inhibition, stronger effect = higher value
Outline: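 Readout: growth inhibition vs vehicle controls. Cells: genetically altered yeast strain, DNA repair defect.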

[17] = at 5.0 µM (retest, dose inferred, filed as 0.5)
[18] = at 50.0 µM (retest, dose inferred, filed as 5.0)

COc1cc(/C=N/Nc2nnc3c4ccccc4c4ncccc4c3n2)cc(OC)c1OC
growth inhibition ([1]; at 1.2 µM): 40% | growth inhibition ([1]; at 3.7 µM): 51% | growth inhibition ([1]; at 11.0 µM): 81% (active) | growth inhibition ([1]; at 33.0 µM): 74% (active) | growth inhibition ([1]; at 100.0 µM): 89% (active) | growth inhibition ([2]; at 1.2 µM): -22% | growth inhibition ([2]; at 3.7 µM): -1% | growth inhibition ([2]; at 11.0 µM): -1% | growth inhibition ([2]; at 33.0 µM): 4% | growth inhibition ([2]; at 100.0 µM): 9% | growth inhibition ([3]; at 1.2 µM): 20% | growth inhibition ([3]; at 3.7 µM): 36% | growth inhibition ([3]; at 11.0 µM): 58% | growth inhibition ([3]; at 33.0 µM): 80% (active) | growth inhibition ([3]; at 100.0 µM): 84% (active) | growth inhibition ([4]; at 1.2 µM): 0% | growth inhibition ([4]; at 3.7 µM): 1% | growth inhibition ([4]; at 11.0 µM): 3% | growth inhibition ([4]; at 33.0 µM): 5% | growth inhibition ([4]; at 100.0 µM): 6% | growth inhibition ([5]; at 1.2 µM): 18% | growth inhibition ([5]; at 3.7 µM): 36% | growth inhibition [5, 17]: 4% | growth inhibition ([5]; at 11.0 µM): 66% | growth inhibition ([5]; at 33.0 µM): 81% (active) | growth inhibition [5, 18]: 62% | growth inhibition ([5]; at 50.0 µM): 93% (active) | growth inhibition ([5]; at 100.0 µM): 86% (active) | growth inhibition ([6]; at 1.2 µM): 15% | growth inhibition ([6]; at 3.7 µM): 1% | growth inhibition [6, 17]: -2% | growth inhibition ([6]; at 11.0 µM): 3% | growth inhibition ([6]; at 33.0 µM): 9% | growth inhibition [6, 18]: -5% | growth inhibition ([6]; at 50.0 µM): 22.1% | growth inhibition ([6]; at 100.0 µM): 11% | growth inhibition ([7]; at 1.2 µM): -1% | growth inhibition ([7]; at 3.7 µM): 2% | growth inhibition ([7]; at 11.0 µM): 5% | growth inhibition ([7]; at 33.0 µM): 8% | growth inhibition ([7]; at 100.0 µM): 14% | growth inhibition [8, 17]: -5% | growth inhibition [8, 18]: -2% | growth inhibition ([8]; at 50.0 µM): 34% | growth inhibition ([9]; at 1.2 µM): -8% | growth inhibition ([9]; at 3.7 µM): -2% | growth inhibition ([9]; at 11.0 µM): -2% | growth inhibition ([9]; at 33.0 µM): -3% | growth inhibition ([9]; at 100.0 µM): 1% | growth inhibition [10, 17]: -7% | growth inhibition [10, 18]: -6% | growth inhibition ([10]; at 50.0 µM): 47.8% | growth inhibition ([11]; at 1.2 µM): -1% | growth inhibition ([11]; at 3.7 µM): -1% | growth inhibition [11, 17]: 1% | growth inhibition ([11]; at 11.0 µM): -4% | growth inhibition ([11]; at 33.0 µM): -11% | growth inhibition [11, 18]: -16% | growth inhibition ([11]; at 50.0 µM): 6.55% | growth inhibition ([11]; at 100.0 µM): -8% | growth inhibition ([12]; at 1.2 µM): -5% | growth inhibition ([12]; at 3.7 µM): -1% | growth inhibition ([12]; at 11.0 µM): -2% | growth inhibition ([12]; at 33.0 µM): -3% | growth inhibition ([12]; at 100.0 µM): -4% | growth inhibition ([13]; at 1.2 µM): -1% | growth inhibition ([13]; at 3.7 µM): 0% | growth inhibition ([13]; at 11.0 µM): -2% | growth inhibition ([13]; at 33.0 µM): 3% | growth inhibition ([13]; at 100.0 µM): 6% | growth inhibition ([14]; at 1.2 µM): 2% | growth inhibition ([14]; at 3.7 µM): 5% | growth inhibition ([14]; at 11.0 µM): 4% | growth inhibition ([14]; at 33.0 µM): 9% | growth inhibition ([14]; at 100.0 µM): 10% | growth inhibition [15, 17]: -25% | growth inhibition [15, 18]: -8% | growth inhibition ([15]; at 50.0 µM): 55.6% | growth inhibition ([16]; at 1.2 µM): 11% | growth inhibition ([16]; at 3.7 µM): 8% | growth inhibition ([16]; at 11.0 µM): 21% | growth inhibition ([16]; at 33.0 µM): 29% | growth inhibition ([16]; at 100.0 µM): 30%
